Source: PubChem (several laboratories)
CHOP inh: blocks CHOP induction under ER stress. inhibition, % at 10 µM. CHO-K1 CHOP-promoter luciferase, tunicamycin-induced, 15-18 h. actives 3.8% (n = 220,000);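 active = compounds that reduced the stress-induced luciferase reporter signal by more than about 70% of percent inhibition, limit read from the data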;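 note: 0% = tunicamycin plus vehicle and 100% = wells without tunicamycin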
WT yeast gro inh: growth inhibition of WT yeast, mitochondrial fusion screen. inhibition, % at 10 µM. actives 2.1% (n = 190,000). mitochondrial fusion phenotypic screen, WT strain; in the data active = inhibition above about 58%; tested in S. cerevisiae
RAM network inh: yeast RAM network inhibition; S. cerevisiae dse1pr::URA3 reporter, 5-FOA growth OD615, 2 d; analog-sensitive cbk1-as2 kinase mutant strain; inhibition, % at 50 µM; actives 1.8% (n = 190,000); AID 868;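 active = inhibition above a set limit, 3 SD over mean compound inhibition, cut at about 8.4% in these data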;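 note: 0% = DMSO-only wells with no growth and 100% = 10 µM 1-NA-PP1 full growth; inhibition rescues growth on 5-FOA so higher OD means more RAM inhibition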
Lmaj promast: reduces viability of Leishmania major promastigotes | AID 1063 | actives 9% (n = 200,000) | resazurin fluorescence viability | inhibition, % at 10 µM; in the data active = inhibition above about 50%;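 note: promastigotes grown with compound for 44 hours at 28 °C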
The depositor's hits bear a star; . = no result shown. Shown are actives, neighbours in structure and some others; about 13% of the full set was active somewhere.

SMILES	CHOP inh	WT yeast gro inh	RAM network inh	Lmaj promast
COC(=O)c1ccc(NC(=O)c2ccccc2N(C)S(=O)(=O)c2ccccc2)cc1	21	0	8	4
Cc1sc2nc(CSc3nc4ccccc4s3)[nH]c(=O)c2c1C	77*	2	3	8
O=C(CN1CCNCC1)NCCSc1ccc(Cl)cc1	12	-6	0	88*
COc1ccc(S(=O)(=O)N2CCC(N3CCN(Cc4ccccc4)CC3)CC2)cc1	34	-4	1	87*
COc1ccc(Cl)cc1N(CC(=O)N/N=C/c1ccc(OC(C)C)cc1)S(=O)(=O)c1ccc(C)c([N+](=O)[O-])c1	32	-19	2	98*
CC(C)c1ccc(/C=N/NC(=O)CN(c2cccc(Cl)c2Cl)S(C)(=O)=O)cc1	86*	34	2	13
CCOC(=O)c1c(C)[nH]c(N=Nc2ccccc2)c1C	-34	75*	8	6
CCCn1c(SCC(=O)N2c3ccccc3Sc3ccccc32)nc2c1c(=O)n(C)c(=O)n2C	10	0	2	62*
Cc1ccc(NP(=O)(Nc2ccc(C)cc2)Nc2ccc(C)cc2)cc1	43	-8	1	58*
O=C(CSCC(=O)OCC(=O)c1ccc(Br)cc1)Nc1cccc2ccccc12	10	17	10*	-6
CCn1c(SCC(=O)Nc2nc(-c3ccc(C)cc3)cs2)nnc1-c1ccccc1	40	25	5	13
O=C(CNC(=O)C(c1ccccc1)c1ccccc1)OCC(=O)c1cccs1	29	-8	5	0
COCCCNC(=S)NCCNc1nc2c(C)c(C)ccc2cc1C#N	41	17	9.6*	3
Cc1c(Cl)cccc1NC(=O)COC(=O)c1c2c(nc3ccccc13)CCN(Cc1ccccc1)C2	6	39	-1	99*
N=c1n(CCN2CCCCC2)c2ccccc2n1CC(=O)c1ccc(Cl)c(Cl)c1	11	.	.	.
Cc1cccc(N2CCN(C(=O)Cn3cnc4c3c(=O)n(C)c(=O)n4C)CC2)c1C	16	-1	0	5
CN(C)CCCCOc1ccc(Br)cc1Cl	-3	11	1	96*
COc1ccc(C(C)(C)C)cc1NC(=S)NCCN1CCOCC1	13	0	-2	-3
N#Cc1cccnc1Oc1ccccc1	6	.	.	.
CC(=O)Oc1ccc2c(c1)O/C(=C\c1ccncc1)C2=O	14	.	.	.
CC(C)C(=O)N1CCN(c2ccc(NC(=O)c3ccc([N+](=O)[O-])o3)cc2Cl)CC1	16	94*	1	101*
O=C(CC1(O)C(=O)Nc2ccccc21)c1ccc2c(c1)OCO2 (centres undefined)	7	3	0	-7
CCc1ccc(OCC2c3cc(OC)c(OC)cc3CCN2C(=S)NCCOC)cc1 (centres undefined)	23	32	2	19
CCN1/C(=N\N)c2cccc3cccc1c23	0	9	3	7
COc1cc(/C=N/n2cnnc2)ccc1OCCSc1ccc(C)cc1	9	16	1	55*
SMILES	CHOP inh	WT yeast gro inh	RAM network inh	Lmaj promast
O=c1ccc2ccc(Oc3ccc([N+](=O)[O-])cc3[N+](=O)[O-])cc2o1	-53	-22	3	48
COc1ccc(NC(=O)CC2C(=O)N(c3ccc(Cl)cc3)C(=S)N2NC(=O)c2cccc(F)c2)cc1 (centres undefined)	84*	7	8	20
CCOC(=O)c1sc(/S(C)=N\S(=O)(=O)c2cccc(Cl)c2)c2c1CCC=C2 (centres undefined)	24	.	.	.
CCOc1ccc(OC(=O)C(CCS(C)(=O)=O)N2C(=O)c3ccccc3C2=O)cc1 (centres undefined)	-7	7	0	72*
Cc1nnc(SCC(=O)Nc2ccc(-c3nc4ccccc4s3)cc2)s1	86*	-9	2	25
O=C(CSCc1nc2ccccc2[nH]1)Nc1ccc2ccccc2c1	13	2	1	13
Cc1cc(Cl)c(S(=O)(=O)N2CCN(c3ccccn3)CC2)cc1OCC(N)=O	30	14	2	-4
Cc1cccc(OCc2nc3c4c(ncn3n2)-c2ccccc2CC42CCCC2)c1	18	1	9.2*	2
N=C1/C(=C/c2cccn2-c2ccc([N+](=O)[O-])cc2)C(=O)N=C2SC=CN12	56	-11	10*	-4
COc1ccccc1NS(=O)(=O)c1cc(NC(=O)CCNC(C)=O)ccc1C	5	1	0	-7
NS(=O)(=O)c1ccc(N2N=C(c3ccc(Br)cc3)CC2c2ccc(F)cc2)cc1 (centres undefined)	63	92*	6	95*
CC(C)(C)n1nnnc1C(c1cccnc1)N1CCN(C(=O)c2ccco2)CC1 (centres undefined)	5	-3	1	68*
CCOC(=O)N1CCC(NC(=O)c2cc(S(=O)(=O)NCCc3ccccc3)ccc2F)CC1	8	4	0	-1
Cc1ccc(S(=O)(=O)N2CCN(CC(O)c3ccccc3)CC2)cc1C (centres undefined)	15	-16	3	48
CCOC(=O)C1CCN(C(=O)c2ccc(CNS(=O)(=O)c3ccc(OC)cc3)cc2)CC1	13	5	1	0
CC(CCc1ccccc1)NC(=O)Cc1cccs1 (centres undefined)	27	-7	0	-4
CC(C(=O)NC(C)(C)C)N1C(=O)c2cccc3cccc(c23)C1=O (centres undefined)	2	-4	1	8
CC1CN(S(=O)(=O)c2cccc(C(=O)OCc3cc(=O)oc4cc(O)ccc34)c2)CC(C)O1 (centres undefined)	.	-1	3	96*
CC(=O)Nc1ccc(C(=O)Nc2nc(-c3cccnc3)cs2)cc1	-3	-14	2	14
Cc1cc(NC(=O)Nc2cccc(C(F)(F)F)c2)no1	93*	18	2	8
CCn1cc(C(=O)OCC(=O)Nc2ccc(S(=O)(=O)N3CCCC3)cc2)c(=O)c2ccc(C)nc21	67	5	6	-1
CCOC(=O)/C(=C\c1ccc([N+](=O)[O-])o1)NC(=O)c1ccccc1	-3	-9	1	99*
CCN(CC)c1nc(-c2ccc(Cl)cc2)cc(C(F)(F)F)c1C#N	27	-4	9.6*	7
O=C(Nc1nc(-c2cccc3ccccc23)cs1)c1ccc2c(c1)S(=O)(=O)c1ccccc1C2=O	85*	-44	6	-5
CN(C)CC1CCCCC1C1(O)c2ccccc2CSc2sccc21 (centres undefined)	25	0	2	100*
SMILES	CHOP inh	WT yeast gro inh	RAM network inh	Lmaj promast
CCOC(=O)C1=NN(c2ccccc2)C(c2ccccc2)CC1=O (centres undefined)	16	3	1	49
COc1ccccc1Nc1ccc(S(=O)(=O)N2CCCCC2)cc1[N+](=O)[O-]	51	-10	3	1
Cc1ccc(N(CC(=O)Nc2ccc(-c3nc4ccc(C)cc4s3)cc2)S(C)(=O)=O)cc1	44	30	2	-4
Cc1cc(C)n2nc(SCc3nnc(-c4ccccc4Br)o3)nc2n1	0	-10	0	-5
CC(C)(C)c1ccc(S(=O)(=O)N2CCN(c3ncccn3)CC2)cc1	4	0	3	6
Cc1c(C(=O)NCCCN2CCOCC2)oc2c1C1(CCC2)SCCS1	5	-17	1	88*
CCCCOc1c(Br)cc(/C=N/O)cc1OCC	54	69*	-2	11
